Among all 110,000 compounds or so, about 230 (0.21%) showed an effect of 50% or more. The entries come from a sample that favours strong results as a whole.
Molecular target: DPAP1 (Plasmodium falciparum, UniProt Q8IIJ9)
Test: primary screen, percent inhibition; read by cleavage of a fluorogenic dipeptide substrate; higher = more effect of the substance
Set-up: species or system P. falciparum D10 trophozoite lysates; single well
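Note: 30 min substrate incubation versus DMSO and 10 µM JCP410 controls.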

Sequence of DPAP1 (Q8IIJ9 whole entry, looked up): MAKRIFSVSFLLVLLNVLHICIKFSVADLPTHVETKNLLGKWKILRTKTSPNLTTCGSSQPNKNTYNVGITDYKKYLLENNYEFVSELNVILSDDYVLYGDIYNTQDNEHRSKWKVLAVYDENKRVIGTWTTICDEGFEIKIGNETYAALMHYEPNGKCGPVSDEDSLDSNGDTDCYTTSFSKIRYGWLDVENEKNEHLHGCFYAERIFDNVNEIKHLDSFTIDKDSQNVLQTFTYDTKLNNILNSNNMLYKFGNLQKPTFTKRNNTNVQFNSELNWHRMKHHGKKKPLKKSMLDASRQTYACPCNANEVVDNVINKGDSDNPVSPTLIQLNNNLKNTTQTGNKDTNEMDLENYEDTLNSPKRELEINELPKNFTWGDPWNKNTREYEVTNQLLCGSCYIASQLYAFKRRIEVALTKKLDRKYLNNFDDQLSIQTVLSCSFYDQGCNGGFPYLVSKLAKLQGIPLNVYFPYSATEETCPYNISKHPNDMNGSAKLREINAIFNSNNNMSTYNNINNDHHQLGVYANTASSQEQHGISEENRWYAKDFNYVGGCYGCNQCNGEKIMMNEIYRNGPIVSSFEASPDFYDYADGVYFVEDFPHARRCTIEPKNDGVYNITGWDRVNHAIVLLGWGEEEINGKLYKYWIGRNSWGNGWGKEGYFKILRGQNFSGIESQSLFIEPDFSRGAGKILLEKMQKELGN

SMILES	% Inhibition @ 10 uM [%]
Cc1ccc(OCCNC(=O)Cn2cnc3c(=O)n(C)c(=O)n(C)c32)cc1C	-9.26
CCCCOc1ccc(C2=NC(=O)/C(=C/c3cccc(OC)c3OC)O2)cc1	2.1
CCOC(=O)c1c(C)nc(S)c(C#N)c1-c1ccccc1	57.1
Cc1ccc(COc2ncnc3[nH]cnc23)c(C)c1	-3.09
Cc1c(CC(C)C)nc(N)c(C#N)c1-c1ccccc1	99.3
Cc1nc(C(=O)N[C@@H](CC(C)C)C(=O)NCC#N)nn1-c1ccc(Cl)cc1Cl	5.76
Cc1nc(S)c(C#N)c(C)c1C(=O)Nc1ccccc1	2.01
Cn1cc(CCC(=O)NCc2ccccn2)c2ccccc21	3.28
Cc1ccc(OC(C)C(=O)N(Cc2ccccc2)C2CCS(=O)(=O)C2)cc1C (centres unmarked)	0.561
CCOC(=O)C1=C(CN2CCN(C(=O)OCC)CC2)NC(=O)NC1c1cccc(OC)c1OC (centres unmarked)	2.12
CC(C)(C)c1ccc(C(=O)NCc2cccc3ccccc23)cc1	-3.48
CC(C)(C)n1ncc2c(=O)n(Cc3c(F)cccc3Cl)cnc21	-1.75
CN1CCN(C(=O)c2ccc(Cn3c(SCc4ccccc4F)nc4ccncc43)cc2)CC1	-1.92
CCn1ccnc1C(O)(c1ccccc1)c1ccc(C)cc1 (centres unmarked)	4.67
CCCCNC(=O)c1cn(C)c(=O)c2cc(OC)c(OC)cc12	-5.67
Cc1nc(NC(=O)c2cc(Cl)ccc2Cl)ccc1Br	0.755
Cn1nc(C(=O)NCc2cccnc2)c2c1-c1ccccc1SC2	36.1
CC(C)OCCCNC(=O)c1noc2c1COc1ccccc1-2	58.6
C1CCN(CCCNC2C3CC4CC(C3)CC2C4)C1 (centres unmarked)	-0.192
O=C(Nc1ccc([N+](=O)[O-])cc1)c1ccc(-c2ccccc2)cc1	2.62
CC(C)(C)c1ccc(C(CC(=O)O)NS(=O)(=O)Cc2ccccc2)cc1 (centres unmarked)	2.72
CCOc1ccc(Nc2nc(-c3cccs3)cs2)cc1	-1.37
COc1ccc2c(CNCc3ccccc3C)c(C(=O)O)n(Cc3ccc(F)cc3)c2c1	-4.16
Cc1cc(C)c2oc(C(=O)Nc3nnc(C)s3)cc(=O)c2c1	-3.24
CC12c3ccccc3C(c3ccccc31)C1C(=O)N(c3ccc(Cl)cc3)C(=O)C12 (centres unmarked)	-1.59
CCn1c2ccccc2c2nnc(S)nc21	38

SMILES	% Inhibition @ 10 uM [%]
CCOc1ccc(N2C(=O)C3C(C(C)=O)=NN(c4ccccc4Cl)C3C2=O)cc1 (centres unmarked)	-0.0619
N#Cc1c2c(c(S)sc1=N)CCCC2	59.6
Cc1ccc(C2CC(=O)N3CN(Cc4cccnc4)CSC3=C2C#N)cc1 (centres unmarked)	43.8
Cc1nc2c3ccccc3n3c(CCCC(=O)NC4CCN(Cc5ccccc5)CC4)nnc3n2n1	2.04
CCCCCn1c(Br)nc2c1c(=O)[nH]c(=O)n2C	4.41
OC1(c2ccc(Cl)cc2)CCN(Cc2ccc(F)c(F)c2)CC1	-7.42
CCC1CCc2nc(S)c(C#N)c(C(F)(F)F)c2C1 (centres unmarked)	88.2
O=C1c2cccc3cccc(c23)C(=O)N1CCN1CCN(S(=O)(=O)c2ccc(Cl)cc2)CC1	5.97
NC(=O)c1c(NC(=O)C2CCC2)sc2c1CCCCC2	7.35
COC(=O)CSc1nc(C)c(C)c(C)c1C#N	4.15
N#CCCN1CCN(C2=NC(=O)/C(=C\c3ccc(-c4ccc(Cl)cc4)o3)S2)CC1	-2.8
CC(C)Oc1ccccc1/C=C1\SC(=N)N(c2nccs2)C1=O	50.1
O=C(COc1ccccc1)NC(Cc1c[nH]c2ccccc12)C(=O)O (centres unmarked)	10.2
Cc1cc(/C=C2\C(=N)N3N=C(S(C)(=O)=O)SC3=NC2=O)c(C)n1-c1cccc(C(F)(F)F)c1	3.53
CCN(CC)CCCNc1cnnc2c(Cl)cccc12	-4.4
CC(=O)N1CCN(C2CCc3ccccc3C2)CC1 (centres unmarked)	0.217
Cc1ccc(NS(=O)(=O)c2ccc(NC(=O)COc3ccccc3)cc2)c(C)c1	-4.7
COc1ccc(-c2cc(-c3ccccc3)nc3sc(C(N)=O)c(N)c23)cc1	76
CN1CCN(C(=O)c2ccc(-c3ccccc3)cc2)CC1	2.6
COc1ccc(C2=N/C(=C\c3cccc(C(F)(F)F)c3)C(=O)O2)cc1OC	6.11
CSc1ccc(CN2CCN(c3cccc(Cl)c3)CC2)cc1	0.847
CCc1nnc(NC(=O)CSc2nc(N)nc(SC)c2C#N)s1	-1.68
CCSc1c(S)cnn(-c2ccccc2)c1=O	1.7
O=[N+]([O-])c1ccc(S(=O)(=O)n2cnc3ccccc32)cc1	2.81
COc1ccc(Cl)cc1N(CC(=O)Nc1ccc(C(C)C)cc1)S(C)(=O)=O	0.324
COc1ccc(-c2cc(-c3ccc(OC)cc3)c3c(N)c(C(N)=O)sc3n2)cc1	19.8

SMILES	% Inhibition @ 10 uM [%]
Cc1ccc2c(c1Br)C1(C(=O)N2)C(C#N)=C(N)Oc2cc(N)ccc21 (centres unmarked)	5.35
CC(Oc1cccc(Cl)c1)C(=O)Nc1sc2c(c1C(N)=O)CCCCC2 (centres unmarked)	61.2
CN(Cc1ccco1)C(CNS(=O)(=O)c1ccccc1)c1ccccc1 (centres unmarked)	-0.671
CN1CSC2=C(C#N)C(c3cccc(OCc4ccccc4)c3)CC(=O)N2C1 (centres unmarked)	71.1
C(=C\c1ccccc1)/CN1CCN(C2CCN(CCc3ccccc3)CC2)CC1	97.7
CCOC(=O)/C=C(\C)N1N=C2c3ccc(OC)cc3CCC2C1c1ccc(OC)cc1 (centres unmarked)	60.6
CCOC(=O)N1CCN(C(=O)Cc2c(C(=O)O)n(C)c3ccccc23)CC1	2.84
Cc1cc(-c2ccc(O)cc2)nc2ccc3ccccc3c12	-1.97
Cc1cc2nnc(SCC(=O)O)n2c2ccccc12	-2.19
COc1ccccc1CNC(=O)c1c2c(nn1C)-c1ccccc1SC2	8.62
Cc1cccc(Nc2nc(-c3sc(N)nc3C)cs2)c1	2.7
COc1ccc(/C=N/n2c(S)nnc2C(F)(F)F)cc1O	-3.04
O=C1NC(=O)c2c1cc1c3c2C2C=CCC2CN3CC2CC=CC12 (centres unmarked)	64.9
N#CC1=C(N)SC(N)=C(C#N)C1c1ccc(Cl)cc1	50.8
CCc1nc(N)c(C#N)c(-c2ccc(Br)s2)c1C	-3.13
Cn1cc(Br)c(C(=O)Nc2sc3c(c2C(N)=O)CCC3)n1	1.02
CCCCCCc1cc2cc(C#N)c(=O)oc2cc1O	67.5
CC(=O)Nc1ccc(NC(=O)CN(c2cccc(F)c2)S(C)(=O)=O)cc1	8.06
CCc1c(C#N)c(N)nc(S)c1C#N	74.5
CCc1ccc(C2C3=C(O)CCCC3=NC(C)=C2C(=O)Nc2ccc(F)cc2)cc1 (centres unmarked)	4.11
COc1ccc(C2CC(=O)N3CN(Cc4ccccc4)CSC3=C2C#N)cc1OC (centres unmarked)	6.73
COc1cc(/C=C2/NC(=O)N(Cc3ccccc3F)C2=O)cc(Br)c1O	63
COc1ccc(C2C3CCc4cc(OC)ccc4C3=NN2/C(C)=C/C(C)=O)cc1 (centres unmarked)	58.5
Cc1cc(C)c2c(=O)n(CC(=O)NCCc3ccc(Cl)cc3)sc2n1	15.6
O=C(NC1CCCC1)c1ccc(Cl)c([N+](=O)[O-])c1	-4.91
CCOc1cc(C2c3c(-c4ccccc4O)n[nH]c3C(=O)N2Cc2ccco2)ccc1O (centres unmarked)	52.6

SMILES	% Inhibition @ 10 uM [%]
CC1(C)CC2=NC3=C(C(=O)CC(C)(C)C3)C(c3cc(Cl)c(O)c(Cl)c3)C2=C(O)C1 (centres unmarked)	13.2
CCOC(=O)C1=C(CN2CCN(C(=O)OCC)CC2)NC(=O)NC1c1cccs1 (centres unmarked)	-3.36
Cc1nc(NC(=O)COc2ccc(C(C)(C)C)cc2)ccc1Br	-7.81
O=C(c1cnn2c(C(F)F)cc(-c3ccccc3)nc12)N1CCN(c2ccccn2)CC1	5.65
c1ccc(CC2CCN(c3ncnc4sc5c(c34)CCCC5)CC2)cc1	2.92
COc1cccc(CN2CCN(Cc3ccc(OC)c(OC)c3OC)CC2)c1	-6.74
COc1ccc(CN(Cc2ccccc2)S(=O)(=O)c2ccc(-n3cnnn3)c(C)c2)cc1	2.08
COc1ccc(-c2cc(-c3ccccc3)nc(SCC(=O)N3CCOCC3)c2C#N)cc1	5.24
CCOc1ccc2c(=O)c(Oc3ccccc3)c(C(F)(F)F)oc2c1	-4.21
Cc1cccc(CN2CCCC(O)C2)c1 (centres unmarked)	-0.828
COCCN1C(=O)/C(=C/c2ccc(C)cc2)S/C1=N\c1ccccc1	-11.1
N#CC1=C(N)SC(N)=C(C#N)C1c1cccc(Cl)c1	19.5
Cc1c(CNC(=O)c2cc(-c3ccccc3)nc3ccc(Br)cc23)cnn1C	-2.9
CCS(=O)CCSc1nc(-c2cccs2)cc(-c2ccccc2)c1C#N (centres unmarked)	7.76
CC1C(C#N)=C(SCc2ccccc2)N=C2CC(C)(C)CC(O)=C21 (centres unmarked)	55.4
COCCNC(=O)CCN1C(=O)c2ccccc2Sc2ncccc21	-2.97
N#CC1=C2SCN(Cc3ccco3)CN2C(=O)CC1c1cccc(OCc2ccccc2)c1 (centres unmarked)	66.7
N#Cc1ccc(-c2cccnc2)nc1SCc1ccccc1	61.4
O=c1c2c3c(sc2[nH]c(=S)n1-c1ccccc1)CN(Cc1ccccc1)CC3	57.7
COc1ccc(C2=NN3C(C2)c2cc(OC)ccc2OC3(C)C)cc1 (centres unmarked)	43.8
C=CC/N=C/C1=C(O)CC(C)(C)CC1=O	-3.06
Cc1nnc(SCc2ccc(F)cc2)nc1O	3.62
CCOC(=O)c1cnn(C(C)(C)C)c1C1CCN(C(=O)OC(C)(C)C)CC1	-2.83
Cc1nnc2c(NCc3ccccc3)nc3ccc(C(=O)c4ccccc4)cc3n12	0.454
Cc1cc2nc(O)c(O)nc2cc1S(=O)(=O)N1CCN(CCOc2ccc(Cl)cc2)CC1	52.3
CCN(CC)C(=O)/C=C/c1ccc(Cl)cc1	3
